PubChem BioAssay (EPA / NIEHS)
Active and inactive are the calls of the source. Rule for the calls: active = hit-call score of the fitted dose curve at least 0.9, where 1 is the maximum; inactive = score below 0.9.

Tests used:
Details in all cases: mRNA level, 48 h; actives raise or lower the signal
[1] = read-out: ABC Transporter (ABCC2), ABCC2 (gene 1244); assay: LTEA_HepaRG_ABCC2: Life Technologies and Expression Analysis (LTEA) Assay for ABC Transporter (ABCC2) using HepaRG (AID 2283464)
In short: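 HepaRG cells were plated 48 h, switched to serum-free induction medium, then exposed in duplicate for 48 h to 8 concentrations (top 100 uM, half-log steps, 0.5% DMSO). ABCC2 mRNA was measured by qRT-PCR normalized to ACTB/GAPDH/POLR2A; bidirectional fitting versus DMSO.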

[2] = read-out: Broad substrate specificity ATP-binding cassette transporter ABCG2 (Homo sapiens) (UniProt Q9UNQ0); assay: LTEA_HepaRG_ABCG2: Life Technologies and Expression Analysis (LTEA) Assay for ABC Transporter (ABCG2) using HepaRG (AID 2283465)
In short: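 Read-out is ABCG2 mRNA induction or loss quantified by qRT-PCR after 48 h chemical treatment of human HepaRG cells, normalized to three housekeeping genes. Concentrations reached 100 uM top in half-log steps; fitting was bidirectional against 0.5% DMSO.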

[3] = read-out: ATP-citrate lyase (ACLY), ACLY (gene 47); assay: LTEA_HepaRG_ACLY: Life Technologies and Expression Analysis (LTEA) Assay for ATP-citrate lyase (ACLY) using HepaRG (AID 2283466)
In short: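 HepaRG, 48 h exposure, 8-pt half-log dilutions (top 100 uM), 0.5% DMSO. Readout: ACLY mRNA, TaqMan qRT-PCR, housekeeping-normalized (ACTB/GAPDH/POLR2A). Bidirectional curve fit vs DMSO.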

[4] = read-out: Peroxisomal acyl-coenzyme A oxidase 1 (ACOX1) gene, ACOX1 (gene 51); assay: LTEA_HepaRG_ACOX1: Life Technologies and Expression Analysis (LTEA) Assay for Peroxisomal acyl-coenzyme A oxidase 1 (ACOX1) gene using HepaRG (AID 2283467)
In short: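 Measured by qRT-PCR against three housekeeping genes: ACOX1 transcript change in human HepaRG cells after 48 h dosing. Concentrations ran up to 100 uM in half-log steps. Curves were fitted bidirectionally relative to 0.5% DMSO.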

[5] = read-out: Bcl-2 (BAD) gene, BAD (gene 572); assay: LTEA_HepaRG_BAD: Life Technologies and Expression Analysis (LTEA) Assay for Bcl-2 (BAD) gene using HepaRG (AID 2283469)
In short: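 BAD transcript change, measured by qRT-PCR against three housekeeping genes and fitted in both directions relative to 0.5% DMSO, after 48 h chemical treatment of human HepaRG liver cells at concentrations up to 100 uM.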

[6] = read-out: Bcl-2 (BAX) gene, BAX (gene 581); assay: LTEA_HepaRG_BAX: Life Technologies and Expression Analysis (LTEA) Assay for Bcl-2 (BAX) gene using HepaRG (AID 2283470)
In short: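 Differentiated human HepaRG cells, plated 48 h then switched to serum-free induction medium, were exposed 48 h to 8 half-log concentrations up to 100 uM in 0.5% DMSO; BAX mRNA measured by qRT-PCR, normalized to ACTB, GAPDH, POLR2A.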

[7] = read-out: adenosine kinase (ADK) gene, ADK (gene 132); assay: LTEA_HepaRG_ADK: Life Technologies and Expression Analysis (LTEA) Assay for adenosine kinase (ADK) gene using HepaRG (AID 2283471)
In short: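 Read-out is ADK transcript level measured by qRT-PCR and normalised to three housekeeping genes. Cells are human HepaRG, dosed for 48 h at up to 100 uM in 0.5% DMSO. Gain or loss of signal is fitted against DMSO controls.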

[8] = read-out: Alpha-fetoprotein (AFP) gene, AFP (gene 174); assay: LTEA_HepaRG_AFP: Life Technologies and Expression Analysis (LTEA) Assay for Alpha-fetoprotein (AFP) gene using HepaRG (AID 2283472)
In short: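 Human HepaRG cells plated 48 h, then switched to serum-free induction medium and exposed in duplicate for 48 h to 8-point half-log series from 100 uM in 0.5% DMSO. AFP mRNA by qRT-PCR, normalized to ACTB, GAPDH, POLR2A; bidirectional fit versus DMSO.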

[9] = read-out: BCL2L11 (gene 10018); assay: LTEA_HepaRG_BCL2L11: Life Technologies and Expression Analysis (LTEA) Assay for Bcl-2 (BCL2L11) gene using HepaRG (AID 2283473)
In short: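 Differentiated human HepaRG cells in serum-free induction medium were exposed in duplicate for 48 h to eight concentrations (top 100 uM, half-log steps, 0.5% DMSO). BCL2L11 mRNA was quantified by TaqMan qRT-PCR, normalized to ACTB/GAPDH/POLR2A, bidirectional fit versus DMSO.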

[10] = read-out: Apolipoprotein A-V (APOA5) gene, APOA5 (gene 116519); assay: LTEA_HepaRG_APOA5: Life Technologies and Expression Analysis (LTEA) Assay for Apolipoprotein A-V (APOA5) gene using HepaRG (AID 2283474)
In short: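 Differentiated human HepaRG cells were exposed in duplicate for 48 h to eight half-log concentrations from 100 uM in 0.5% DMSO. APOA5 mRNA was quantified by TaqMan qRT-PCR, normalized to ACTB, GAPDH and POLR2A, and fitted bidirectionally against DMSO.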

[11] = read-out: Apoptosis regulator Bcl-2 (Homo sapiens) (UniProt P10415); assay: LTEA_HepaRG_BCL2: Life Technologies and Expression Analysis (LTEA) Assay for Bcl-2 gene using HepaRG (AID 2283475)
In short: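 Differentiated HepaRG cells in serum-free induction medium were exposed for 48 h to eight half-log concentrations up to 100 uM in 0.5% DMSO, in duplicate. BCL2 mRNA was quantified by TaqMan qRT-PCR normalised to ACTB, GAPDH and POLR2A, with bidirectional fitting versus DMSO.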

[12] = read-out: Caspase-3 (Homo sapiens) (UniProt P42574); assay: LTEA_HepaRG_CASP3: Life Technologies and Expression Analysis (LTEA) Assay for cysteine-aspartic acid protease (CASP3) using HepaRG (AID 2283477)
In short: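 Differentiated human HepaRG cells in serum-free induction medium were exposed 48 h to 8-point half-log concentrations from 100 uM (0.5% DMSO vehicle). CASP3 mRNA was measured by qRT-PCR, normalised to ACTB, GAPDH and POLR2A, with bidirectional fitting against DMSO.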

[13] = read-out: Cytochrome P450 (CYP24A1), CYP24A1 (gene 1591); assay: LTEA_HepaRG_CYP24A1: Life Technologies and Expression Analysis (LTEA) Assay for Cytochrome P450 (CYP24A1) using HepaRG (AID 2283478)
In short: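 Differentiated HepaRG cells, pre-cultured 48 h, were exposed in duplicate for 48 h in serum-free induction medium to 8 half-log concentrations (top 100 uM, 0.5% DMSO). CYP24A1 mRNA was quantified by TaqMan qRT-PCR, normalized to ACTB/GAPDH/POLR2A, fitted bidirectionally versus DMSO.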

[14] = read-out: Cytochrome P450 (CYP1A2), CYP1A2 (gene 1544); assay: LTEA_HepaRG_CYP1A2: Life Technologies and Expression Analysis (LTEA) Assay for Cytochrome P450 (CYP1A2) using HepaRG (AID 2283479)
In short: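 Differentiated human HepaRG cells in serum-free induction medium were exposed in duplicate for 48 h to 8-point half-log concentrations up to 100 uM in 0.5% DMSO. CYP1A2 mRNA measured by qRT-PCR, normalized to ACTB, GAPDH, POLR2A; bidirectional fit vs DMSO.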

[15] = read-out: cysteine-aspartic acid protease (CASP8), CASP8 (gene 841); assay: LTEA_HepaRG_CASP8: Life Technologies and Expression Analysis (LTEA) Assay for cysteine-aspartic acid protease (CASP8) using HepaRG (AID 2283480)
In short: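 HepaRG, 48 h exposure, duplicate wells; 8 conc, half-log from 100 uM, 0.5% DMSO. Serum-free induction medium. CASP8 mRNA by TaqMan qRT-PCR, norm. ACTB/GAPDH/POLR2A; gain/loss fitted vs DMSO.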

[16] = read-out: Cytochrome P450 (CYP2B6), CYP2B6 (gene 1555); assay: LTEA_HepaRG_CYP2B6: Life Technologies and Expression Analysis (LTEA) Assay for Cytochrome P450 (CYP2B6) using HepaRG (AID 2283481)
In short: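 Differentiated HepaRG cells, serum-free induction medium, exposed 48 h in duplicate to 8-point half-log concentrations from 100 uM in 0.5% DMSO. CYP2B6 mRNA by qRT-PCR, normalized to ACTB, GAPDH, POLR2A; bidirectional fit versus DMSO.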

[17] = read-out: Cytochrome P450 2C19 (Homo sapiens) (UniProt P33261); assay: LTEA_HepaRG_CYP2C19: Life Technologies and Expression Analysis (LTEA) Assay for CYP2C19 using HepaRG (AID 2283482)
In short: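 Differentiated human HepaRG cells were exposed for 48 h in serum-free induction medium to 8 concentrations (top 100 uM, half-log steps, 0.5% DMSO). CYP2C19 mRNA was measured by qRT-PCR, normalized to ACTB/GAPDH/POLR2A, and fitted bidirectionally against DMSO.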

[18] = read-out: CYP2C8 (gene 1558); assay: LTEA_HepaRG_CYP2C8: Life Technologies and Expression Analysis (LTEA) Assay for CYP2C8 using HepaRG (AID 2283483)
In short: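 CYP2C8 mRNA induction or loss, by qRT-PCR normalized to ACTB/GAPDH/POLR2A, is read in HepaRG cells after 48 h treatment. Concentrations run from 100 uM down in half-log dilutions, with 0.5% DMSO as vehicle and baseline.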

[19] = read-out: Bcl-2 (BID) gene, BID (gene 637); assay: LTEA_HepaRG_BID: Life Technologies and Expression Analysis (LTEA) Assay for Bcl-2 (BID) gene using HepaRG (AID 2283476)
In short: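 Differentiated HepaRG cells in serum-free induction medium were exposed in duplicate for 48 h to eight half-log concentrations up to 100 uM in 0.5% DMSO. BID mRNA was quantified by qRT-PCR, normalized to ACTB, GAPDH and POLR2A.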

[20] = read-out: Alkaline Phosphatase, Placental (ALPP) gene, ALPP (gene 250); assay: LTEA_HepaRG_ALPP: Life Technologies and Expression Analysis (LTEA) Assay for Alkaline Phosphatase, Placental (ALPP) gene using HepaRG (AID 2283468)
In short: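 Differentiated human HepaRG cells were plated and cultured 48 h, then exposed in duplicate for 48 h in serum-free induction medium to eight half-log concentrations from 100 uM in 0.5% DMSO. ALPP mRNA was measured by TaqMan qRT-PCR, normalized to ACTB, GAPDH, POLR2A.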

Measured: AC50

Chain of Cytochrome P450 2C19 (Homo sapiens) (P33261 whole entry, looked up): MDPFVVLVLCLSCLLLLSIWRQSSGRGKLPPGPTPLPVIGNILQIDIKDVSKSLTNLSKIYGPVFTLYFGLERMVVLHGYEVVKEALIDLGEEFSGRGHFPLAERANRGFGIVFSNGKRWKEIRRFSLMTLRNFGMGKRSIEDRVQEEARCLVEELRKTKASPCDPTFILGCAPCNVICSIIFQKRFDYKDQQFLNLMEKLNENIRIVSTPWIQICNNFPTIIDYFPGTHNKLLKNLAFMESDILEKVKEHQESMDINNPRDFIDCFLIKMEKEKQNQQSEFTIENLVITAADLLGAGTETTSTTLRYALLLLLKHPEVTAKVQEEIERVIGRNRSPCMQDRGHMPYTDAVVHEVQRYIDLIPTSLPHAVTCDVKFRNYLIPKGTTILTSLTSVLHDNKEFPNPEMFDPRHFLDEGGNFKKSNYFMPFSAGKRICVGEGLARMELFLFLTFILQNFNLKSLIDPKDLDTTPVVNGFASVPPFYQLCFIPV
Chain of Caspase-3 (Homo sapiens) (P42574 whole entry, looked up): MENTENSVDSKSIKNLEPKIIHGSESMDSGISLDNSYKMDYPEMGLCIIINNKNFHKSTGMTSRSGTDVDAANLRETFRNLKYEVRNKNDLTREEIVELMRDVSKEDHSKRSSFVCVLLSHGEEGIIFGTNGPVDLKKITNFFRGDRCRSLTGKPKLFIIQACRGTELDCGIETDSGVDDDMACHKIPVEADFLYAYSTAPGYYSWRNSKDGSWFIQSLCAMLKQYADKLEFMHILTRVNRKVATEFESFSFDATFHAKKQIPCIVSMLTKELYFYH
Chain of Apoptosis regulator Bcl-2 (Homo sapiens) (P10415 whole entry, looked up): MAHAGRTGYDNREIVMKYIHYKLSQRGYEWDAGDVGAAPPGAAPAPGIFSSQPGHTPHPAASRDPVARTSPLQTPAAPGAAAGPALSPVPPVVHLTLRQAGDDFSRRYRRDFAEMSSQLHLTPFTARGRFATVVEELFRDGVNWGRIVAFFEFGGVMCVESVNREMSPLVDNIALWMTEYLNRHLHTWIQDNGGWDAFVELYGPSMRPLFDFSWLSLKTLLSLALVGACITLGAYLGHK
Chain of Broad substrate specificity ATP-binding cassette transporter ABCG2 (Homo sapiens) (Q9UNQ0 whole entry, looked up): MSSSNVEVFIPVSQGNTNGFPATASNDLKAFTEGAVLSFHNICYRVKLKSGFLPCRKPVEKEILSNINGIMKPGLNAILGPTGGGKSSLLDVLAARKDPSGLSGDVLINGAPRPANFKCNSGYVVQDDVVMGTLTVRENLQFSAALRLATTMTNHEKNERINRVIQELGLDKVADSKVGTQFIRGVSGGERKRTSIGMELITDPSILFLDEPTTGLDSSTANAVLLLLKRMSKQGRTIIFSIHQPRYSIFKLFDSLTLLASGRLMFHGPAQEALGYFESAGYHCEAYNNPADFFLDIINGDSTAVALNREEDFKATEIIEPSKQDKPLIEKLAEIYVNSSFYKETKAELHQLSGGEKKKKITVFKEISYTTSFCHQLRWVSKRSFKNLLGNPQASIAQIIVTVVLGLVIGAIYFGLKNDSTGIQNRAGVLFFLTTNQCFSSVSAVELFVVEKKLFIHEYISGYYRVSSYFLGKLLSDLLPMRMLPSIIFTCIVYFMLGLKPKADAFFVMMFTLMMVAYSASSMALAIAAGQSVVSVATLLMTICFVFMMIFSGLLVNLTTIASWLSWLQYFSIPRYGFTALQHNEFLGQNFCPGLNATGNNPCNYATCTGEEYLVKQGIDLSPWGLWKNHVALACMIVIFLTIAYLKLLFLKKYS

CC(C)(C)c1csc(-c2cc3cc(OCc4ccccc4CC(=O)O)ccc3o2)n1
active: [1] 93.8 µM | [2] 15.8 µM | [3] 87.4 µM | [4] 72.1 µM | [7] 73.1 µM | [8] 23.9 µM | [9] 18.8 µM | [10] 20 µM | [12] 77.7 µM | [16] 23.3 µM | [17] 33.5 µM | [18] 25.5 µM
inactive: [5] | [6] | [11] | [13] | [14] | [15]

CN1C(=O)N(c2ccccc2Br)Cc2cnc(Nc3ccc4c(c3)OCC(CO)O4)nc21 (centres undefined)
active: [1] 77.1 µM | [3] 50 µM | [4] 77.9 µM | [6] 12.9 µM | [7] 88.9 µM | [8] 23.1 µM | [10] 90.3 µM | [11] 89.1 µM | [12] 66.4 µM | [14] 90.9 µM | [15] 85.8 µM | [16] 74.3 µM | [17] 35.4 µM
inactive: [2] | [5] | [9] | [18]

CCCCCCCCCCCO
not listed: [14] | [19] | [20]
inactive: all other assays above

CCCOC(=O)c1cc(O)c(O)c(O)c1
active: [1] 6.03 µM | [2] 4.97 µM | [8] 15.2 µM | [16] 0.674 µM | [17] 0.793 µM
not listed: [5] | [6] | [14] | [20]
inactive: all other assays above

O=C(O)c1ccccc1C(=O)OCc1ccccc1
not listed: [19] | [20]
inactive: all other assays above

O=c1ccc2ccccc2o1
active: [16] 40.3 µM
not listed: [14] | [19]
inactive: all other assays above

CN(C)C(=O)C1(N2CCCCC2)CCN(CC[C@@]2(c3ccc(Cl)c(Cl)c3)CN(C(=O)c3ccccc3)CCO2)CC1
active: [3] 47.2 µM | [4] 88.1 µM | [20] 14.9 µM | [6] 27.1 µM | [9] 86.8 µM | [11] 22.6 µM | [14] 24.2 µM | [16] 27.8 µM | [17] 23.9 µM | [18] 28 µM
inactive: [2] | [5] | [7] | [8] | [10] | [19] | [12] | [13] | [15]

c1ccc2ccccc2c1
active: [16] 12.1 µM
not listed: [14] | [19] | [20]
inactive: all other assays above

Oc1ccc2ccccc2c1
not listed: [14] | [20]
inactive: all other assays above

c1ccc(C[n+]2cccc3ccccc32)cc1
active: [2] 3.93 µM | [4] 22.8 µM | [6] 69.4 µM | [8] 35 µM | [9] 32.4 µM | [10] 31.4 µM | [11] 35.1 µM | [16] 50 µM | [17] 50 µM | [18] 30 µM
inactive: [1] | [3] | [5] | [7] | [12] | [13] | [15]

CC(O)CC(C)(C)O (centres undefined)
inactive: all assays above

CN1C(=O)CC[C@H]1c1cccnc1
not listed: [14]
inactive: all other assays above
